Assay results: PubChem BioAssay
Where “and” joins values, the source holds several entries; their conditions need not be identical. Equal entries are not always repeated.

Tests used:
[1] = system: Botulinum neurotoxin type F light chain protease (Clostridium botulinum); assay: Clostridium botulinum type F light chain protease inhibitors, microsphere substrate cleavage, validation (AID 588459); conditions: multiplex microsphere protease substrate cleavage assay, flow cytometry; at 10 µM; hits give high values
[2] = biological target: Botulinum neurotoxin type A (Clostridium botulinum) (UniProt P0DPI0); assay: BoNT/A light chain protease inhibitors, biochemical, multiplex microsphere flow cytometry, validation set (AID 588460); conditions: at 10 µM, hits give high values
[3] = biological target: Lethal factor (Bacillus anthracis) (UniProt P15917); assay: Bacillus anthracis lethal factor inhibition, microsphere flow cytometry protease assay, validation at 10 µM (AID 588461); conditions: multiplex microsphere protease cleavage assay, hits give high values

Measured: inhibition

Chain of Lethal factor (Bacillus anthracis) (P15917 whole entry, looked up): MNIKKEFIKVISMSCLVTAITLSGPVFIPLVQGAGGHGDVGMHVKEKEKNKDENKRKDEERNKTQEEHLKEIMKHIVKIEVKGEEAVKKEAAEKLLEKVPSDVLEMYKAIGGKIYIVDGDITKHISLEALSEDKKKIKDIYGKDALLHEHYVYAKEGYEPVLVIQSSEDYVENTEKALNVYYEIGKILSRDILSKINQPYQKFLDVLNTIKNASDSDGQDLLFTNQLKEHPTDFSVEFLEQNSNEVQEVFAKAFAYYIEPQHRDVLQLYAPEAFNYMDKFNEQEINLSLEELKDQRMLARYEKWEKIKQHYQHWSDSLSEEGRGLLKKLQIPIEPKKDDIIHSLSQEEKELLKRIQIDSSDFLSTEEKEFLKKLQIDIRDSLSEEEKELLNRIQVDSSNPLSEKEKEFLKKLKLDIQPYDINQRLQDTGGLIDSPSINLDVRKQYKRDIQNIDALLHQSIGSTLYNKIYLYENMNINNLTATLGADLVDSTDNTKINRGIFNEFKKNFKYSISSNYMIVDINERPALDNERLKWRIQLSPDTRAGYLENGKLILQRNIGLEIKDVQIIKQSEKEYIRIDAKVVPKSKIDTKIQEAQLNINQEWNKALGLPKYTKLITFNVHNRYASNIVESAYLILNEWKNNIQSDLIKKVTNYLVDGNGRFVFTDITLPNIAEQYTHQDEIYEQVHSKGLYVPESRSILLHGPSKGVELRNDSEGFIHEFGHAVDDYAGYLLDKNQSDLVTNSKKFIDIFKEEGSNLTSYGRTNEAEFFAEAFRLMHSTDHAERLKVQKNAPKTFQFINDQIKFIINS
Chain of Botulinum neurotoxin type A (Clostridium botulinum) (P0DPI0 whole entry, looked up): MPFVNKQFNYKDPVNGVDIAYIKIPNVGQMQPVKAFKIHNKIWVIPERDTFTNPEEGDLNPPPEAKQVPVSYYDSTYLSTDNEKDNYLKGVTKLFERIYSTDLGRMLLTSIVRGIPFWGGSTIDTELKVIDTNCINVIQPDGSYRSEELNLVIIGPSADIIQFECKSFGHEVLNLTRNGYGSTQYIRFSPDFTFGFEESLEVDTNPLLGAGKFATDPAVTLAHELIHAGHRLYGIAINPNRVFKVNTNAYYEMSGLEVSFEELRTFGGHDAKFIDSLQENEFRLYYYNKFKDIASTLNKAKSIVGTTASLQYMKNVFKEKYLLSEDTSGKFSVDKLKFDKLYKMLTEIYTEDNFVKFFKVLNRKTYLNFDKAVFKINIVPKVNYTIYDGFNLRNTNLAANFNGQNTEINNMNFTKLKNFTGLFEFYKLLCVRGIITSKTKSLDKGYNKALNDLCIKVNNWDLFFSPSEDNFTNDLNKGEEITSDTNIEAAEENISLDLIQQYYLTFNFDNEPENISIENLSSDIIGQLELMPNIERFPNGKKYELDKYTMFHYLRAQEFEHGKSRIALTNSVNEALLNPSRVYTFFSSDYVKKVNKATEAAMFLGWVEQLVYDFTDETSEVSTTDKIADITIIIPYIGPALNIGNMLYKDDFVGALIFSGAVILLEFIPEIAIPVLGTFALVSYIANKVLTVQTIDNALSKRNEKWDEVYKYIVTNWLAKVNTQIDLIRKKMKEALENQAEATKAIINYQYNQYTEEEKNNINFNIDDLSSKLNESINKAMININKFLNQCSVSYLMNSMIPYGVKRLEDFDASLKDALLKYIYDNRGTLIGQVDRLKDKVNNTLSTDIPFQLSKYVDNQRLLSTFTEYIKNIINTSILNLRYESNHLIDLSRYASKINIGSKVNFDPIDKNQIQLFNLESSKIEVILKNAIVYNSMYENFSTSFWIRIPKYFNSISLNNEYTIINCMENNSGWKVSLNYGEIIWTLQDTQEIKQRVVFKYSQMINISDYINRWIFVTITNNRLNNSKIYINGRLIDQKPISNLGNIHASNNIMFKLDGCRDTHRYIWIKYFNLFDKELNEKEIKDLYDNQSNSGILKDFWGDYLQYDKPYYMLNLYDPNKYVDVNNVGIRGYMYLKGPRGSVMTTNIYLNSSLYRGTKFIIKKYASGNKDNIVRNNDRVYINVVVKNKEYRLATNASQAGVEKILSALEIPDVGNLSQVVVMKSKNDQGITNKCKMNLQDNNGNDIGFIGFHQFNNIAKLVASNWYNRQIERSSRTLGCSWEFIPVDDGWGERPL

CCOCC(=O)Nc1nc2ccccc2s1
inactive: [1] -2.1% | [2] 1.5% | [3] -0.2%

O=C(NCCO)c1ccc(Cl)c(Cl)c1
inactive: [1] -0.2% | [2] -0.6% | [3] -2.2%

Cc1ccc2[nH]c3c(c2c1)CN(C)CC3
inactive: [1] -2.8% | [2] -0.7% | [3] -15%

CCn1ccnc1CN(C)Cc1cn(-c2cccc(C)c2)nc1-c1cccc(F)c1
inactive: [1] 0.6% | [2] -0.3% | [3] -3.5%

CCN(CC)CCNC(=O)c1cc(Cl)c(N)cc1OC
inactive: [1] -1.3% | [2] -0.2% | [3] 0%

COc1c2occc2c(OC)c2c(=O)cc(C(F)(F)C(F)(F)F)oc12
inactive: [1] 2.3% | [2] 0.5% | [3] 0.4%

O=C(O)/C=C/c1cccc(OCc2ccccc2)c1
inactive: [1] -2.1% | [2] -0.9% | [3] 3.3%

CN(C)CCCN1c2ccccc2Sc2ccc(Cl)cc21
inactive: [1] -3.6% and 2.8% | [2] 0.6% | [3] -0.5% and 0.1%

CC(C)[N+](C)(CCOC(=O)C1c2ccccc2Oc2ccccc21)C(C)C
inactive: [1] -0.1% | [2] 0.5% | [3] 4%

Cc1nc2ccccc2n1CC(O)Cn1c2ccccc2c2ccccc21 (stereo not drawn)
inactive: [1] 2.9% | [2] -0.1% | [3] -0.7%

CCN(CC)c1ccc([C@H]2[C@@H]3CCCC[C@]3(O)CCN2CC(=O)NCc2ccco2)cc1
inactive: [1] -1.2% | [2] 0.9% | [3] -7.7%
